Assay results reported in PubChem BioAssay (NCI).
The panel holds about 79,000 compounds, 15% with a hit somewhere; the sample as a whole holds those more often. A number with no mark means an inactive call. Activity calls are given as the source filed them. Rule as the data show it: active = growth inhibition above about 70%; inactive = the rest.

Columns and labels:
[1] = NCI Yeast Anticancer Drug Screen. Data for the rad50 strain (AID 155);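 also: 0% = growth of vehicle-only cultures of the same strain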; details: S. cerevisiae rad50 strain growth inhibition; at 50.0 µM; stronger effect = higher value
In short: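 Yeast carrying a defined DNA repair defect were exposed to test compounds, and growth was compared with vehicle-treated controls to give percent inhibition.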

[2] = NCI Yeast Anticancer Drug Screen. Data for the mec2-1 strain (AID 157); details: S. cerevisiae mec2-1 strain, at 50.0 µM, stronger effect = higher value
In short: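 Using mec2-1 yeast: add compound, measure growth, express inhibition versus vehicle-treated cultures.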

[3] = NCI Yeast Anticancer Drug Screen. Data for the sgs1 mgt1 strain (AID 161);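 also: 0% = growth of cultures given vehicle only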; details: S. cerevisiae sgs1 mgt1 strain, at 50.0 µM, stronger effect = higher value
In short: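 This yeast growth screen uses a strain with defined DNA-repair lesions; compound-treated growth is compared with vehicle-treated growth.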

[4] = NCI Yeast Anticancer Drug Screen. Data for the cln2 rad14 strain (AID 165);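 also: 0% = growth equal to vehicle treated cultures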; details: S. cerevisiae cln2 rad14 strain, at 50.0 µM, stronger effect = higher value
In short: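 Yeast strain cln2 rad14, bearing defects in cell cycle control and DNA repair, serves as the test system; values reflect growth inhibition compared with vehicle.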

[5] = NCI Yeast Anticancer Drug Screen. Data for the bub3 strain (AID 167); details: S. cerevisiae bub3 mutant strain, at 50.0 µM, stronger effect = higher value
In short: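 Compounds were applied to a genetically altered yeast strain carrying a cell-cycle control defect. Growth inhibition was scored against vehicle-treated controls.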

[6] = NCI Yeast Anticancer Drug Screen. Data for the mlh1 rad18 strain (AID 175); details: S. cerevisiae mlh1 rad18 strain growth inhibition; at 50.0 µM; stronger effect = higher value
In short: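 Steps: expose repair-defective yeast to compound; measure growth; express inhibition against vehicle-treated controls.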

SMILES	growth inhibition [1]	growth inhibition [2]	growth inhibition [3]	growth inhibition [4]	growth inhibition [5]	growth inhibition [6]
O=C1c2c(ccc3c2CCC3)CC12Cc1cc3c(cc1C2)CCC3	-33.8%	-32.5%	-22.9%	10.9%	-0.5%	-15.2%
NC(N)=N/N=C/c1c(Cl)nc2n1CCS2	-7.35%	-32.2%	-9.5%	3.5%	22.4%	-6.8%
CC(=O)Oc1ccccc1-c1cc2ccccc2oc1=O	-20.2%	20.8%	0.85%	5.15%	38.8%	11.8%
Clc1ccc(Cl)c(N=Nc2cc3c4c(c2)CCN4CCC3)c1	-34%	-35.1%	-15.2%	-16.3%	-10.8%	-18.8%
CC(C)CCCC(C)C1CCC2C3C(=O)C=C4C=CCCC4(C)C3CCC12C (stereo unspecified)	5.95%	11.2%	34.1%	9.55%	5.9%	10.5%
COC(=O)/C(C#N)=C(/NCc1ccccc1)Nc1ccccc1	20.8%	-13.1%	-8.2%	11.4%	43.6%	21.4%
COC(=O)C1C2C=CC(C1C(=O)O)C1C(Br)=C(Br)C21 (stereo unspecified)	20.4%	10.9%	-8.05%	-10.1%	1.9%	-8.45%
O=c1[nH]c(=O)n(C2OC(CO)C(O)C2O)cc1OCc1ccccc1 (stereo unspecified)	-31.8%	-19.8%	-22.8%	4.75%	-6.6%	-31.5%
NC(=O)c1ccccc1OC(=O)Nc1ccccc1	16.6%	7.5%	5.1%	17.2%	22.1%	10.8%
CCC1=CC(C=O)N(C(C)=O)c2ccccc21 (stereo unspecified)	-2.85%	7.8%	7.2%	2.1%	1.95%	-2.5%
COC(=O)C[CH2][Ge]([CH3])([CH3])[S]c1ccccc1	52.9%	27.1%	34.1%	4.3%	15.4%	18.1%
NC(=O)CS	-14.3%	-17.2%	-21.8%	-11.7%	-14.1%	-22.1%
CNC(CCCC1CCCCC1)C(=O)O (stereo unspecified)	-2.85%	5.7%	-0.15%	11.4%	12.8%	-7.35%
CCOC(=O)N1c2ccccc2SC1C#N (stereo unspecified)	63.1%	40.1%	37.4%	1.85%	25.1%	27.4%
Clc1ccc(CSc2nnc(SCc3ccc(Cl)cc3)c3[nH]cnc23)cc1	14.2%	0.05%	20.9%	25.9%	-3.2%	-11.7%
COc1ccc2c3c([nH]c2c1[N+](=O)[O-])C(C)N(C)CC3 (stereo unspecified)	-0.1%	7.5%	21.1%	25.3%	0.8%	33.2%
COc1ccc2ccccc2c1Cc1c(O)ccc2ccccc12	15.7%	-4.55%	0.75%	-40%	-3.1%	8%
CC(=O)Oc1c(Br)cc(C(=O)c2ccccc2C(=O)c2cc(Br)c(OC(C)=O)c(Br)c2)cc1Br	13.9%	25.5%	21.6%	-16.3%	11.9%	13.7%
CC1=C(/C=C/C(C)=C/C=C/C(C)=C/C=C/C=C(C)/C=C/C=C(C)/C=C/C=C(C)/C=C/C=C(\C)C(=O)O)C(C)(C)CCC1	3.7%	25.6%	-21.8%	18.6%	7.6%	-2.1%
CCN(CC)CCCCCOC(=O)c1ccccc1	23.2%	28.2%	48.5%	40%	43.4%	18.6%
Nc1cc2c3c(cccc3c1Br)C(=O)OC2=O	99.5% (active)	99.8% (active)	99.7% (active)	99.3% (active)	99.7% (active)	99.5% (active)

SMILES	growth inhibition [1]	growth inhibition [2]	growth inhibition [3]	growth inhibition [4]	growth inhibition [5]	growth inhibition [6]
CCC(O)C(C)[N+](=O)[O-] (stereo unspecified)	28%	-1.85%	7.45%	6%	1.75%	3.75%
COc1cc(Br)c(C=Nc2cccc3ccc(OS(=O)(=O)c4ccc([N+](=O)[O-])cc4)cc23)cc1OC	7.6%	-16.6%	0.65%	4.3%	5.5%	15.6%
Cc1cccc(NC(=O)c2cccc(C(=O)Nc3cccc(C)c3C)c2)c1C	-12.4%	0.6%	17.6%	-15.9%	5.2%	-21.9%
CCOC(=O)CSc1nc(N)c2c(-c3ccccc3)c3c(nc2n1)CCCC3	-23.1%	11.1%	10.8%	33.1%	21.7%	17.7%
COc1ccc(C(=O)C(c2ccccc2)c2ccccc2)cc1	6.65%	1.95%	-13.2%	4.35%	9.25%	6%
O=C(NC1CC/C=C(/c2ccccc2)CC(Cl)C1)c1ccccc1 (stereo unspecified)	7.85%	4.9%	-8.9%	-3.5%	6.6%	-0.25%
Cc1ccc(NC(=O)CCC(CC(=O)C(C)(C)C)=NNC(=O)C(=O)NN)cc1C	-25.8%	-19.3%	-19.4%	-23.5%	-7.4%	-22.2%
Fc1cccc2cccnc12	0.05%	-4.45%	11.2%	5.65%	12.7%	7.4%
O=C(N/N=C/c1ccc(Cl)cc1Cl)c1cccc([N+](=O)[O-])c1	0.65%	-8.7%	32.5%	-6.95%	2.3%	24.4%
CCOC(=O)/C=C/c1cccc(F)c1	19.2%	-5.25%	7.85%	12%	12.2%	10.5%
FC(F)(F)C(F)(F)C(F)(F)C(F)(F)C(F)(F)C(F)(F)C(F)(F)c1noc(C(F)(F)C(F)(F)C(F)(F)C(F)(F)C(F)(F)C(F)(F)C(F)(F)F)n1	-0.55%	6.5%	-5.4%	-5.25%	0.85%	17.4%
O=C1c2ccccc2C(=O)c2c1ccc1c2[nH]c2ccccc21	2.15%	-4.8%	3.75%	-67.2%	0.8%	-4.85%
Cc1ccc(S(=O)(=O)Oc2ccc(-c3ccc([N+](=O)[O-])cc3)cc2)cc1	1.5%	19.2%	15.4%	-6.9%	-1.8%	7.05%
COc1cccc(Nc2sc(C(=O)c3cc4cc(Cl)ccc4o3)c(N)c2C#N)c1	-11.1%	-8.65%	-20.6%	-2.75%	-3.55%	-7.55%
Cc1ccc(N=Nc2ccc(C)cc2NC(=O)CCl)cc1	-17.7%	-15.8%	-21.9%	-21.9%	3.2%	-15.2%
CCOC(=O)C(C(=O)OCC)C(=O)c1cc(OC)c(OC)c(OC)c1	4.55%	10.6%	-1.35%	7.35%	2.55%	6.5%
CC(=O)OC1CC23CCC(=O)C2(CC3)C1 (stereo unspecified)	19.9%	-5.8%	1.85%	-30.1%	8.3%	-11%
Cc1nc(C)c(C(=O)NNC(=O)Cc2ccccc2)cc1C(=O)NNC(=O)Cc1ccccc1	-32%	1.35%	-0.9%	15.5%	-5.55%	-32.4%
O=S(=O)(c1ccccc1)C1CCCC1	-12.2%	8.9%	-1.85%	-11.8%	-6.7%	-2.9%
CCCCCCCCCCCCCCCCSc1ccncc1NN=O	36.2%	-2%	17.1%	-10.5%	-3.8%	2.3%
